Sfp inh: blocks B. subtilis Sfp PPTase activity; Q9F4F7; Biochemical Sfp PPTase activity, qHTS; Potency, µM, hits mostly inhibitors; hit rate 3.5% among 310,000;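 further: the enzyme is Sfp with the accession as filed and its product quenches rhodamine fluorescence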
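Compounds were incubated with enzyme (final 15 nM) for 15 min at room temperature before substrate addition started the reaction. Fluorescence at 525 nm excitation, 598 nm emission was recorded immediately and after 30 minutes.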
uPA generation: cell surface uPA generation inhibition; cell surface uPA generation assay, qHTS; Potency, µM (highest dose often 38.3 µM), most hits filed as inhibitors; hit rate 0.31% among 330,000; AID 540303; active means well fitted inhibition curve with a large enough effect; inconclusive means small, poorly fitted or top-dose-only effect; inactive means no such curve, though single readings can be large or run the other way; tested in mouse RAW 264.7 cells; further: nearly all actives have a fitted effect of over 55% in size
TCR act: T cell receptor activation. Potency, µM (titrated, usually from 9.22 µM), hits mostly activators. 330,000 tested, under 10 active. primary human leukocytes, anti-CD3, IL-2 HTRF, 48 h
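Human primary leukocytes + a-CD3 beads + cpd, 48 hr; IL-2 in supernatant by HTRF (ex 320nm / em 665nm). No co-stimulatory signal supplied.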
ClpP mod: qHTS Assay for Activators of ClpP; ATP-dependent Clp protease proteolytic subunit (Bacillus subtilis (strain 168)), P80244; purified B. subtilis ClpP, FRET peptide cleavage, 20 min; Potency, µM (top dose mostly 57.5 µM); hit rate 1.9% among 340,000; active means well fitted falling curve with a large enough effect; inconclusive means small, poorly fitted or top-dose-only effect; inactive means no such curve, though single readings can be large or run the other way; further: the source files actives as falling curves though it sought activators and does not explain the sign; nearly all actives have a fitted effect of over 65% in size
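FRET quenching reversal measured ClpP activation: 10 microg/mL B. subtilis ClpP at pH 8 with the FRET-FV decapeptide, read at 430 nm after 320 nm excitation. The 20-min minus 0-min signal was scaled between DMSO/no-enzyme wells and ADEP (5.8 microM final).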
Large screens that a line does not name were inactive; ! = not active in a repeat. In the library only some 4.2% were active in any assay of this set; here they are far more common. Unless noted, the call rests on the fitted dose curve; in most records, active means well fitted curve in the direction sought with a large enough effect; inconclusive means small, poorly fitted or top-dose-only effect, or another doubt; inactive means no such curve, though single readings can be large; an effect the other way counts as inactive or inconclusive.

O=C(O)c1cccc(NC(=O)c2ccc(Cl)c(S(=O)(=O)N3CCCCCC3)c2)c1	uPA generation 6.3µM
Cc1ccc(C)c(CN2C(=O)c3ccccc3S(=O)(=O)c3ccc(C(=O)NCc4ccccc4)cc32)c1	none (no result: Sfp inh, uPA generation, TCR act)
CCN(CC)c1ccc(NC(=O)COC(=O)C23CCC(=O)N2c2ccccc2S3)cc1 (configuration not stated)	Sfp inh 63µM
N#CCC(=O)N/N=C/c1cc(-c2ccccc2)n(-c2ccc(Cl)cc2)c1-c1ccccc1	none
Cc1ccc(-n2nc(C)c(NC(=O)COC(=O)c3ccccc3NCCO)c2C)cc1	ClpP mod 28.2µM (no result: Sfp inh)
O=C(Cn1nnc(-c2ccccc2)n1)Nc1cccc(S(=O)(=O)N2CCCC2)c1	ClpP mod 31.6µM (no result: Sfp inh)
O=C(O)c1ncn(Cc2ccccc2)c1C(=O)O	Sfp inh 50µM (no result: uPA generation)
CCOc1ccc(-c2nc(C#N)c(N3CCN(CC)CC3)o2)cc1	ClpP mod 10µM
Cc1ccc(Cl)cc1N1CCN(C(=O)c2cc(S(=O)(=O)N3CCCC3)cn2C)CC1	none (no result: Sfp inh, uPA generation, TCR act)
O=C(O)c1cc2c(o1)CCC/C2=N\O	none (no result: TCR act)
CN(C)CCCN(C(=O)c1ccc(S(=O)(=O)N2CCc3ccccc3C2)cc1)c1nc2ccc(F)cc2s1	Sfp inh 45µM, ClpP mod inconclusive (no result: TCR act)
Cc1cccc(NC(=O)CN(C)C(=O)Cc2ccc(-c3ccccc3)cc2)c1C	none (no result: Sfp inh, uPA generation, TCR act)
Cn1ncc(Cl)c1C(=O)NC1CCCC1	none
O=C(Nc1ccc(C(=O)N2CCCC2)cc1)c1cc(F)c(F)cc1Cl	none (no result: Sfp inh, uPA generation, TCR act)
Cc1ccc(-n2cc(CN(C)Cc3ncc[nH]3)c(-c3cccc(C)c3)n2)cc1	Sfp inh 56µM (no result: ClpP mod)
CCN1CCN(CCCNC(=O)c2cn(CCOC)c(=O)c3c2c2ccccc2n3C)CC1	ClpP mod 3.2µM (no result: uPA generation)
Cc1noc(C)c1COc1ccc(C(=O)NNC(=O)c2ccccc2F)cc1	uPA generation 2.8µM (no result: Sfp inh)
O=C(NCCN1CCN(Cc2ccc([N+](=O)[O-])cc2)CC1)C(=O)Nc1ccccc1	none
Nc1ccn([C@@H]2O[C@H](CO)[C@@H](O)C2O)c(=O)n1 (some centres not stated)	Sfp inh 100µM!
CCOC(=O)N/N=C/c1ccc(N(CC)CC)cc1O	uPA generation inconclusive
O=C(CN1C(=O)COc2ccc(S(=O)(=O)NC3CCCC3)cc21)NCc1ccccc1Cl	none (no result: Sfp inh, uPA generation, TCR act)
COc1ccccc1-c1nn2c(C(F)(F)F)nnc2s1	ClpP mod 13µM
c1ccc(N2CCN(c3nc4cc5c(cc4s3)OCO5)CC2)cc1	Sfp inh 45µM
COc1ccc(CN(C(=O)c2ccco2)c2ccccc2)cc1	none
CC1(C)Cc2nc(NC3CCCCC3)c(C#N)cc2CO1	none
CCc1ccc(C(=O)CSc2n[nH]c(C)n2)cc1	Sfp inh 56µM
O=C(Nc1ccc(Cl)cn1)c1cccc2ccccc12	uPA generation 8.91µM
CCOC(=O)c1cccc(C(=O)OCC)n1	none
O=C(CN1CCCCC1)Nc1ccc(Br)cc1[N+](=O)[O-]	none (no result: ClpP mod)
CCc1ccc2[nH]c(=O)c(-c3ccccc3)c(O)c2c1	none (no result: ClpP mod)
Cc1ccc(-n2c(=O)[nH]c3c(C(N)=O)nc(-c4ccc(C)o4)nc32)cc1	Sfp inh 44.7µM
COc1ccc(-c2nc3ccccc3nc2-c2ccc(OC)cc2)cc1	none
COc1ccc(NC(=O)C2CSC(C)(C)N2C=O)cc1 (configuration not stated)	none
CCCCCCOC(=O)C1(O)CC2OC1(C)n1c3ccccc3c3c4c(c5c6ccccc6n2c5c31)C(=O)NC4 (configuration not stated)	none (no result: uPA generation, TCR act, ClpP mod)
Cc1cc(C)nc(Nc2nc(C)c3cc4c(cc3n2)OCO4)n1	ClpP mod 16µM
CCN(CC)S(=O)(=O)c1cc(C(=O)Nc2cc(Cl)ccc2N2CCN(C)CC2)ccc1Cl	Sfp inh 50µM
O=C(N/N=C/c1ccc2cccc(OCc3ccccc3)c2n1)c1ccc(Br)cc1	ClpP mod 3.98µM
CN(C)S(=O)(=O)c1cccc(NC(=O)c2ccccc2OCc2ccc(F)cc2)c1	ClpP mod 20µM (no result: uPA generation)
Cc1[nH]n2c(=O)c3c(nc2c1-c1ccc(F)cc1)CCCC3	none (no result: ClpP mod)
S=C(NCC1CCCO1)NC1CCCCC1 (configuration not stated)	Sfp inh 11.2µM
COc1ccc(CC(=O)Nc2ccc(-c3nc4cc(C)ccc4o3)c(O)c2)cc1OC	ClpP mod 35µM
CCOc1ccc(-c2nnc(SCC(=O)NCCC(C)C)nc2-c2ccc(OCC)c(OC)c2)cc1OC	ClpP mod 16µM (no result: Sfp inh, uPA generation, TCR act)
CCOc1ccc(CC(=O)Nc2nnc3n2CCS3)cc1	none (no result: Sfp inh, uPA generation, TCR act)
CC(=O)C1=C(C)NC(SCC(=O)c2ccc(Cl)cc2)=C(C#N)C1c1ccco1 (configuration not stated)	Sfp inh 50µM
COC(=O)c1ccccc1NC(=O)Nc1cccs1	Sfp inh 40µM
COc1ccc(CC(=O)N/N=C(\C)c2cccc(NC(=O)C3CC3)c2)cc1	none
O=C(Cn1c(C(F)(F)F)nc2ccccc21)Oc1cccc(C(F)(F)F)c1	Sfp inh 79µM
CN1CCN(CCCNC(=O)Nc2cccc3ccccc23)CC1	ClpP mod 16µM
OCCCc1cn(-c2ccccc2)c2ccccc12	none (no result: ClpP mod)
CCOCCOC(=O)c1[nH]c2c(c1C)C(=O)CC(c1ccc(N(C)C)cc1)C2 (configuration not stated)	uPA generation 12.6µM
Cc1ccc(NC(=O)N2CCCC2C(=O)NCc2cccs2)cc1 (configuration not stated)	none
Cc1cc(=O)n(C(C)Cc2ccccc2)n1C(C)Cc1ccccc1 (configuration not stated)	ClpP mod 32µM (no result: Sfp inh)
COc1cccc(NC(=O)C(NCCC(C)C)c2ccccc2)c1 (configuration not stated)	none
Cc1cc(N(C)C)cc(C)c1N=Nc1cc[n+]([O-])cc1	none (no result: Sfp inh, uPA generation, TCR act)
Cc1ccc(CNc2ncnc3c2nnn3C)cc1	none (no result: Sfp inh, uPA generation, TCR act)
CCc1ccccc1NS(=O)(=O)c1ccc2[nH]cc(C(=O)N3CCCCC3)c(=O)c2c1	none (no result: Sfp inh, uPA generation, TCR act)
O=C(CCCc1ccccn1)c1ccccc1	uPA generation inconclusive (no result: Sfp inh)
O=C(N/C=C/c1ccco1)NCc1ccccc1	none (no result: ClpP mod)
O=C(O)CCC(=O)Nc1ccc(N2CCCCCC2)cc1	Sfp inh 22µM
CC1(C)SC(=Nc2ccccc2)N(S(=O)(=O)c2ccccc2)C1=O	none
O=S(=O)(Nc1cc2nc3ccccc3nc2n1Cc1ccccc1)c1ccc(Cl)cc1	Sfp inh 56µM
C=CC(=O)NN(C)c1ncc(C(F)(F)F)cc1Cl	uPA generation 3.5µM
COC(=O)c1[nH]c2ccc(C)cc2c1NC(=O)CCN1CCN(Cc2ccc3c(c2)OCO3)CC1	ClpP mod 20µM (no result: TCR act)
COc1ccc(-c2nsc(C(=O)N(c3ccc(F)cc3)C(C(=O)NC3CCCC3)c3ccc(OC)cc3)c2N)cc1 (configuration not stated)	ClpP mod 15.8µM
COC(=O)C1CSc2[nH]c(=O)sc2C1c1ccc(O)c(OC)c1 (configuration not stated)	Sfp inh 56µM
Cc1ccc(C(=O)NCCN2C3=NC[C@H](Cc4ccc(O)cc4)N3C[C@H]2Cc2ccc(O)cc2)cc1Br	none
Clc1ccccc1-c1csc(Nc2cccnc2)n1	Sfp inh 32µM (no result: ClpP mod)

Compound activity: PubChem BioAssay, National Center for Advancing Translational Sciences (NCATS)
